For 28 compounds, Potency and outcome results are on record in PubChem BioAssay (NCATS).

Records with an inconclusive call do not appear. Where a structure was tested more than once in an assay, its records may differ in their call. Calls of active or inactive are those of the source. Calls come from the whole dose curve; as a rule, active = well fitted curve in the direction sought with a large enough effect; inconclusive = small, poorly fitted or top-dose-only effect, or another doubt; inactive = no such curve, though single readings can be large; an effect the other way counts as inactive or inconclusive.

The target of experiment [1] is ATP-dependent 6-phosphofructokinase (Trypanosoma brucei brucei) (UniProt O15648). In words: qHTS Validation Assay to Find Inhibitors of T. brucei phosphofructokinase (AID 485368). Note: potency is the fitted concentration of half-maximal effect. An outline of the steps:
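Steps: substrate mix (0.5 mM F6P, 0.1 mM ATP, MgCl2, TEA pH 8.0); compound; 1.25 nM T. brucei PFK; 45 min RT; ATP depletion 10 min; ADP-to-ATP detection 10 min; luminescence read; curve fitting and classification.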
In general terms: Quantitative high-throughput screening tests each substance at several concentrations.

Experiment [2] is described as follows: Quantitative high throughput screen for delayed death inhibitors of the malarial parasite plastid, 48 hour incubation (AID 488752). Note: nearly all actives have a fitted effect of over 65% in size. Note: potency is the fitted concentration of half-maximal effect. In outline: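 One parasite generation (48 h, 37 C, 5% CO2) of luciferase-reporter P. falciparum in erythrocytes is run with test compound; decreased luminescence indicates inhibited growth.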
Experiment [3] deals with M-phase phosphoprotein 8 (Homo sapiens) (UniProt Q99549). Description: qHTS Validation Assay for Inhibitors for MPP8 Chromodomain Interactions with Methylated Histone Tails (AID 488949). Note: nearly all actives have a fitted effect of over 55% in size. Note: potency is the fitted concentration of half-maximal effect. In outline:
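MPP8 (50 nM) was preincubated with biotinylated H3(1-18)K9me3 peptide (50 nM) in PBS pH 7.4, 0.01% Tween-20 for 30 min at room temperature, then with compounds for 30 min; binding was detected by AlphaScreen.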

In experiment [4] the target is Chromobox protein homolog 1 (Homo sapiens) (UniProt P83916). In words: qHTS Validation Assay for Inhibitors of HP1-beta Chromodomain Interactions with Methylated Histone Tails (AID 488953). Note: nearly all actives have a fitted effect of over 50% in size. Note: potency is the fitted concentration of half-maximal effect. In outline:
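Measured as loss of AlphaScreen luminescence from streptavidin donor and nickel acceptor beads (10 ug/mL final) bridging HP1-beta and biotin-H3(1-18)K9me3, each 50 nM. Compounds met the preassembled complex for 30 min at RT.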

Experiment [5] has as its target Methanococcus maripaludis chaperonin (MmCpn) (UniProt Q6LX38). Description: High-Throughput Screening for Modulators of Cytosolic Chaperonin Activity: MmCpn Primary Screen (AID 488978).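 Note: 50 nM MmCpn enzyme hydrolysing 30 µM ATP at 37 °C.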 An outline of the steps:
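MmCpn (50 nM final) was preincubated with compound 5 min at RT, then 30 uM ATP (final) was added and the reaction ran 10 min at 37C. ADP produced was detected by Transcreener HTRF (ex 320 nm; em 590/665 nm).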

The target in experiment [6] is Transient receptor potential cation channel subfamily V member 1 (Homo sapiens) (UniProt Q8NER1). In words: HTS Assay for Compounds that Act as Enhancers of the Vanilloid Receptor 1 (AID 488979). An outline of the steps: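 Calcium influx kinetics via Fluo-8 (480/520 nm) in TRPV1-expressing cells, 2000/well cultured overnight at 35.5C. Compound-alone read 3 min (agonist phase), followed by EC20 capsaicin challenge for 2 min (enhancer phase).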

In experiment [7] the target is Thyrotropin receptor (Homo sapiens) (UniProt P16473). Description: qHTS Assay for Antagonists of the Thyroid Stimulating Hormone Receptor (AID 488980). Note: series mostly up to about 58 µM. In outline: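 HEK293 cells transfected with human TSHR, suspended in HEPES-buffered HBSS with 70 uM RO 20-1724, were treated with compounds plus TSH at EC80 (4 nM final). cAMP was measured by competitive HTRF (cryptate anti-cAMP antibody, cAMP-d2 acceptor).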

Experiment [8] addresses D(1A) dopamine receptor (Homo sapiens) (UniProt P21728). Description: HTS Assay for Allosteric Agonists of the Human D1 Dopamine Receptor: Primary Screen for Agonists (AID 488981). Note: potency is the fitted concentration of half-maximal effect. An outline of the steps: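 Calcium flux in an inducible, force-coupled HEK293 Trex D1 line (overnight at 30 C): agonist mode is the 180 s kinetic read after compound; potentiator mode is the following 180 s read after dopamine at EC20.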

Experiment [9] addresses Flap endonuclease 1 (Homo sapiens) (UniProt P39748). In words: qHTS Validation Assay for the Inhibitors of Human Flap endonuclease 1 (FEN1) (AID 488816). In outline:
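Readings taken at 0 and 15 min after starting the reaction with 50 nM (final) substrate supplied the signal. Compounds had first sat with 10 nM FEN1 reagent for 15 min at room temperature. Values come from Hill-equation concentration-response fits.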

Experiment [10] can be described thus: Quantitative high throughput screen for delayed death inhibitors of the malarial parasite plastid, 96 hour incubation (AID 488745). Note: nearly all actives have a fitted effect of over 70% in size. Note: potency is the fitted concentration of half-maximal effect. In outline: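 Growth of reporter-bearing P. falciparum in red cells is measured after 96 h with compound, covering two erythrocytic cycles. Luminescence from the integrated luciferase serves as the growth signal.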

Chain of Methanococcus maripaludis chaperonin (MmCpn) (Q6LX38 1-543): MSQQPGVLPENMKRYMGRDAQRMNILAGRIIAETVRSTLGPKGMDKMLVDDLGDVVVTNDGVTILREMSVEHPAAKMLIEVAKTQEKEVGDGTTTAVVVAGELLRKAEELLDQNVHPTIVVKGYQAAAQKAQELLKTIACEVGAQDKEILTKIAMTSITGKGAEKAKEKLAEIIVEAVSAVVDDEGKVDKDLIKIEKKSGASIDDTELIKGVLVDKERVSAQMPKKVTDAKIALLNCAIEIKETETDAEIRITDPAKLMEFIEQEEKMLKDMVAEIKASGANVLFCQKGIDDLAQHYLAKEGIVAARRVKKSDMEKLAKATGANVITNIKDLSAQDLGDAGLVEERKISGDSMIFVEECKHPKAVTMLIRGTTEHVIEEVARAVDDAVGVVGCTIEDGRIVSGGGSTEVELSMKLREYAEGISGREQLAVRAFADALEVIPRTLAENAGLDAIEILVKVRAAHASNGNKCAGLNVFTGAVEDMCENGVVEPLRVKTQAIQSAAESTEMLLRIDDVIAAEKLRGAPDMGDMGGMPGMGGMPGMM
Chain of Transient receptor potential cation channel subfamily V member 1 (Homo sapiens) (Q8NER1 whole entry, looked up): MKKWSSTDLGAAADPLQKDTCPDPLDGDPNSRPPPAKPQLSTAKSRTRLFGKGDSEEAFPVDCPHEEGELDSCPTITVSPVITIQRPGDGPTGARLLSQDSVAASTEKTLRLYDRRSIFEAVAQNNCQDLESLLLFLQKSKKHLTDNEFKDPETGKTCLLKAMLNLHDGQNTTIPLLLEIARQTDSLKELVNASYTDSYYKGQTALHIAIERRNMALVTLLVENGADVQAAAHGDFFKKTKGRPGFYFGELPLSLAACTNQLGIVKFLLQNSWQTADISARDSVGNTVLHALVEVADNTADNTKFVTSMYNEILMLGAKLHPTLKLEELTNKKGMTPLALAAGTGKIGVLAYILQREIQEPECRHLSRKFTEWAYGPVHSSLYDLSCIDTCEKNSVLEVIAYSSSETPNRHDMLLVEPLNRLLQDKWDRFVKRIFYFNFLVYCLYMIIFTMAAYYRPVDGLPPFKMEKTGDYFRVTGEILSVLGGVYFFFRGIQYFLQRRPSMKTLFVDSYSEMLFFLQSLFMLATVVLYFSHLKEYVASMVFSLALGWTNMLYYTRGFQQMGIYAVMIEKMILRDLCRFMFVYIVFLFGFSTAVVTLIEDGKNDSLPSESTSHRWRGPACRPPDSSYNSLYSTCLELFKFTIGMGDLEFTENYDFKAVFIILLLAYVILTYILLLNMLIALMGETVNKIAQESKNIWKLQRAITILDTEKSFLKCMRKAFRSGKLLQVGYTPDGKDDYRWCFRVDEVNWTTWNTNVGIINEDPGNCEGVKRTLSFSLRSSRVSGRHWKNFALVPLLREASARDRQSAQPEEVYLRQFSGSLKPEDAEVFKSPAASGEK
Chain of D(1A) dopamine receptor (Homo sapiens) (P21728 whole entry, looked up): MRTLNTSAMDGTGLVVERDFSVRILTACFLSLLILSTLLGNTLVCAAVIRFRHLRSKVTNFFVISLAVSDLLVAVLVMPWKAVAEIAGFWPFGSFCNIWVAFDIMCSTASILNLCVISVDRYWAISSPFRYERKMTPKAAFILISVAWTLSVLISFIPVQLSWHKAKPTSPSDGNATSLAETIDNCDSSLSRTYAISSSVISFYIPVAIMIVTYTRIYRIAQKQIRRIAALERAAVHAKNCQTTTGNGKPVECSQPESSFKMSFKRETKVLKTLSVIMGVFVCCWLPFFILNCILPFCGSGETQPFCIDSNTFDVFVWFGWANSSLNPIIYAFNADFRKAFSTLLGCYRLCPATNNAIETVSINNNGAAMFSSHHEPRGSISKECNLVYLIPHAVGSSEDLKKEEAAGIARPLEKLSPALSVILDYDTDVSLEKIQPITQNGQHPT
Chain of Thyrotropin receptor (Homo sapiens) (P16473 whole entry, looked up): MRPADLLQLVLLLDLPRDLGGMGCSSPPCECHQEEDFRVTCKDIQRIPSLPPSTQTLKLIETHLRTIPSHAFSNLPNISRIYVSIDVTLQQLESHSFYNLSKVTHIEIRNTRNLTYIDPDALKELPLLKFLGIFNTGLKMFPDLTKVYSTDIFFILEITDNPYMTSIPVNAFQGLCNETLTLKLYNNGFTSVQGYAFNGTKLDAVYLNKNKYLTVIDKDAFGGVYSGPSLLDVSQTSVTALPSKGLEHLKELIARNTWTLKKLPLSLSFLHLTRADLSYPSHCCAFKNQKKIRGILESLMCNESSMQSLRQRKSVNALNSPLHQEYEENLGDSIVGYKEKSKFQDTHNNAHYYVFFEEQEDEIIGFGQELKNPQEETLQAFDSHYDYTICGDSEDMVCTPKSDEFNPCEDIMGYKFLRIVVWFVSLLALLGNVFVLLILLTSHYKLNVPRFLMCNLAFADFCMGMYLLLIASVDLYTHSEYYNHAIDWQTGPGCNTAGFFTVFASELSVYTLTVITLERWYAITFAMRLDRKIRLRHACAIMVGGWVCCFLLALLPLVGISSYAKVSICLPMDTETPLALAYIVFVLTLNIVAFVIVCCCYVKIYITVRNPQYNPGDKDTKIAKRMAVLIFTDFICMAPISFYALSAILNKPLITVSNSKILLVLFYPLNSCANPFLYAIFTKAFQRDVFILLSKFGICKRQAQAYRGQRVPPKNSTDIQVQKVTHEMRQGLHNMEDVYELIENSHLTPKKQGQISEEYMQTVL
Chain of ATP-dependent 6-phosphofructokinase (Trypanosoma brucei brucei) (O15648 whole entry, looked up): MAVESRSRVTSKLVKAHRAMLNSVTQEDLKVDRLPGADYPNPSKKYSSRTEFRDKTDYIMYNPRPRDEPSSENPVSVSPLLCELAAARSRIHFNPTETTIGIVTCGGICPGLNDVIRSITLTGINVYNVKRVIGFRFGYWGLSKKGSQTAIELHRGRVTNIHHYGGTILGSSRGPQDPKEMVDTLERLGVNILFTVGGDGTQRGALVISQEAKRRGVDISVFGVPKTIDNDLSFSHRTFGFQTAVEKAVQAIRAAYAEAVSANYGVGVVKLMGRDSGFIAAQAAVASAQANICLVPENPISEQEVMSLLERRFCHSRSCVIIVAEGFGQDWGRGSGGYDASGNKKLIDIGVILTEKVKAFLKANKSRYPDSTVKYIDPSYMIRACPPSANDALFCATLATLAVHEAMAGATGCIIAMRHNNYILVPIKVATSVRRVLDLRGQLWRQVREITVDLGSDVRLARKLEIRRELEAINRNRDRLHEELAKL
Chain of M-phase phosphoprotein 8 (Homo sapiens) (Q99549 whole entry, looked up): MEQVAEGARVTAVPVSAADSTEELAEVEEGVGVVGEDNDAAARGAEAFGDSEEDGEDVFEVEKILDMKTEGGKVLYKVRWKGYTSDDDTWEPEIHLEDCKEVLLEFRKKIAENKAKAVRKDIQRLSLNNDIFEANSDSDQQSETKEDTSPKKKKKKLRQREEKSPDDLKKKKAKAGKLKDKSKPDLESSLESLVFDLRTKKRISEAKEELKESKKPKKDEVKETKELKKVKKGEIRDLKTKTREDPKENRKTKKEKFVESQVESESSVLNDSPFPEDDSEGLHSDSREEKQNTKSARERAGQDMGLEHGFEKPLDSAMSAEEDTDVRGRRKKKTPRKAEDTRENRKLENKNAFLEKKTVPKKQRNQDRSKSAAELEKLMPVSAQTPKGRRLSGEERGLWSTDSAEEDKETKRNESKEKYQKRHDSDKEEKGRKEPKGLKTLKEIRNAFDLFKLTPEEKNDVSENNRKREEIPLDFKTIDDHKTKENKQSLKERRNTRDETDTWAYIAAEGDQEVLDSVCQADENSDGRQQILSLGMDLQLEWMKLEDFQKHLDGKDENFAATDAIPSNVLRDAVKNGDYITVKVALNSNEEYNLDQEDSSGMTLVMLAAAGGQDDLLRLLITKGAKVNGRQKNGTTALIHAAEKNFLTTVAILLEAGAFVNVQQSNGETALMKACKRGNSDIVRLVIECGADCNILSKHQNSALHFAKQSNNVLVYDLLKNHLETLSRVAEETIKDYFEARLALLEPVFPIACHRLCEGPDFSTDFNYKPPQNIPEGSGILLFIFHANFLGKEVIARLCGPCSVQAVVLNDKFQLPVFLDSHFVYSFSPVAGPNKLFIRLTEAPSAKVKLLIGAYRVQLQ
Chain of Flap endonuclease 1 (Homo sapiens) (P39748 whole entry, looked up): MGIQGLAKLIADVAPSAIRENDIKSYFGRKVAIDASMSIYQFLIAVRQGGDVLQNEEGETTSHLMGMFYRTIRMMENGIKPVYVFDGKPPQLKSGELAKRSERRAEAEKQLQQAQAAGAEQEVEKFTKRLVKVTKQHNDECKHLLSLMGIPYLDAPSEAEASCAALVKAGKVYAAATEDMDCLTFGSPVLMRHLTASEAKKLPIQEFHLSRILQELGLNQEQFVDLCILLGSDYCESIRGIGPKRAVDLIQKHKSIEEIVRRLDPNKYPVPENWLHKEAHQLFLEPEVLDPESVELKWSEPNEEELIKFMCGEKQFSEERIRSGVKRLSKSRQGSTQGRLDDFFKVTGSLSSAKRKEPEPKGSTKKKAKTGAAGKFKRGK
Chain of Chromobox protein homolog 1 (Homo sapiens) (P83916 whole entry, looked up): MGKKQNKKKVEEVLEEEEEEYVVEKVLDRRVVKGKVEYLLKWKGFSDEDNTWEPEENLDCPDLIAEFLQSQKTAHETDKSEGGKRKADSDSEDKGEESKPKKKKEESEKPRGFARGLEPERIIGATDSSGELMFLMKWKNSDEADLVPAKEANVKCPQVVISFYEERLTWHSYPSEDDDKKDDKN

`COC(=O)[C@H]1[C@H]2C[C@H]3c4[nH]c5ccccc5c4CCN3C[C@H]2CC[C@@H]1O`: the Potency result in experiment [1], in experiment [2], in experiment [3], in experiment [4] and in experiment [8] was “inactive” each time. Also, the call in experiment [5], in experiment [6] and in experiment [7] was inactive.
For `CC(C)C[C@H]1C(=O)N2CCC[C@H]2[C@]2(O)O[C@](NC(=O)[C@@H]3C=C4c5cccc6[nH]c(Br)c(c56)C[C@H]4N(C)C3)(C(C)C)C(=O)N12`, the result in experiment [9] and in [5] was inactive. For the same compound, the Potency result in [3] and in [8] was “inactive” throughout.
With `CN=C(NC#N)Nc1ccc(C2=NNC(=O)CC2C)cc1` (stereo unspecified), the Potency entry in experiment [10], in experiment [2] and in [3] was “inactive” each time. For the same compound, the result in experiment [6] and in [7] was inactive.
On to `CN1C2CCC1CC(OC(=O)c1c[nH]c3ccccc13)C2` (stereo unspecified), for which the result in experiment [9], in experiment [5], in experiment [6] and in [7] was inactive. The Potency result in [3], in [4] and in [8] was “inactive” in each case.
Turning to `CCCC1O[C@@H]2C[C@H]3[C@@H]4CCC5=CC(=O)C=C[C@]5(C)[C@H]4[C@@H](O)C[C@]3(C)[C@]2(C(=O)CO)O1` (stereo partly specified), the outcome in [9] and in [5] was inactive. The Potency result in [3], in [4] and in experiment [8] was “inactive” throughout.
In the case of `CNCCC=C1c2ccccc2CCc2ccccc21`, the Potency entry in experiment [1], in experiment [3] and in [4] was “inactive” each time. The result in experiment [5] and in experiment [7] was inactive. Moreover, the Potency in experiment [8] is 20 µM (active).
For the compound `O=C1CCC(c2ccc(-n3ccnc3)cc2)=NN1`, the Potency entry in experiment [1], in experiment [10], in experiment [2], in experiment [3] and in experiment [8] was “inactive” in each case. For the same compound, the result in experiment [9], in [5], in experiment [6] and in [7] was inactive.
`COc1cc2c(cc1O)CC[C@@H]1[C@@H]2CC[C@]2(C)[C@@H](O)CC[C@@H]12`: the outcome in experiment [9] and in experiment [5] was inactive. Moreover, the Potency entry in experiment [3] and in experiment [8] was “inactive” throughout.
Turning to `CC(CCc1ccccc1)NCC(O)c1ccc(O)c(C(N)=O)c1` (stereo unspecified), the Potency entry in experiment [1], in experiment [3], in experiment [4] and in experiment [8] was “inactive” each time. Further, the Potency in [2] was 13.1 µM (active). The result in [9], in experiment [5] and in [6] was inactive.
In the case of `CNCCC(Oc1ccccc1C)c1ccccc1` (stereo unspecified), the Potency entry in [10], in experiment [2], in experiment [3] and in [8] was “inactive” throughout. For the same compound, the compound was classed as inactive in experiment [5] and in experiment [7].
As to `O=C(O)c1cc2cc(Cc3cccnc3)ccc2o1`, the Potency entry in experiment [1], in experiment [10], in experiment [2], in experiment [3], in experiment [4] and in [8] was “inactive” in each case. Further, the compound was classed as inactive in experiment [9], in experiment [5], in experiment [6] and in experiment [7].
For `CCCn1c(=O)[nH]c(=O)c2[nH]cnc21`, the Potency entry in [10], in experiment [2], in experiment [3], in [4] and in experiment [8] was “inactive” throughout. Further, the outcome in experiment [9], in experiment [5], in [6] and in [7] was inactive.
For the compound `CC(C)COC(=O)OCN1C(=O)CN(CCN2CC(=O)N(COC(=O)OCC(C)C)C(=O)C2)CC1=O`, the Potency result in [10], in [2], in experiment [4] and in experiment [8] was “inactive” each time. The compound was classed as inactive in experiment [9], in [5], in experiment [6] and in experiment [7].
On to `Nc1cc(Cl)c(NC2=NCCN2)c(Cl)c1`, for which the Potency entry in [10], in experiment [2], in [3], in [4] and in experiment [8] was “inactive” throughout. Also, the compound was classed as inactive in experiment [9], in [5], in experiment [6] and in experiment [7].
For the compound `COc1cc(NS(C)(=O)=O)ccc1Nc1c2ccccc2nc2ccccc12`, the Potency entry in experiment [1] and in experiment [8] was “inactive” in each case. Also, the Potency in experiment [10] is 1.17 µM (active); in experiment [2], 1.85 µM (active); in experiment [3], 39.8 µM (active) and inactive; in [4], 79.4 µM (active). Also, the compound was called inactive in experiment [9], in experiment [5], in [6] and in [7].
Turning to `N[C@@H](Cc1cnc[nH]1)C(=O)O`, the Potency entry in experiment [1], in experiment [10], in experiment [2], in experiment [3], in [4] and in experiment [8] was “inactive” in each case. Also, the outcome in experiment [9], in experiment [5], in experiment [6] and in experiment [7] was inactive.
With `CC[C@H](C)C(=O)O[C@H]1CCC=C2C=C[C@H](C)[C@H](CC[C@@H]3C[C@@H](O)CC(=O)O3)[C@H]21`, the Potency entry in [1], in experiment [3], in experiment [4] and in experiment [8] was “inactive” throughout. Further, the compound was classed as inactive in [9] and in experiment [5].
For the compound `CC1(C)CCC(NC(=O)[C@@H](N)CCC(=O)O)CC1`, the Potency result in experiment [1], in experiment [10], in [2], in experiment [3], in experiment [4] and in [8] was “inactive” in each case. The compound was classed as inactive in experiment [9], in [5], in [6] and in experiment [7].
As for `C[C@]12CC[C@@H]3c4ccc(O)cc4CC[C@H]3[C@@H]1CC[C@@H]2O`, the Potency entry in experiment [1], in [10], in [2], in [3], in [4] and in [8] was “inactive” throughout. Besides, the compound was called inactive in experiment [9], in experiment [5], in experiment [6] and in [7].
`C[C@@H]1C(=O)NC2=Nc3cccc(Cl)c3CN21`: the Potency entry in experiment [10], in experiment [2], in experiment [3], in experiment [4] and in [8] was “inactive” throughout. In addition, the outcome in experiment [9], in [5], in experiment [6] and in experiment [7] was inactive.
On to `CCC(NC(C)C)C(O)c1ccc(O)c(O)c1` (stereo unspecified), for which the Potency entry in experiment [1], in experiment [2], in experiment [3], in experiment [4] and in [8] was “inactive” each time. The result in experiment [9], in [5], in experiment [6] and in experiment [7] was inactive.
Regarding `N[C@H](CO)C(=O)O`, the Potency result in [1], in [10], in [2], in experiment [3], in experiment [4] and in experiment [8] was “inactive” in each case. Further, the call in experiment [9], in experiment [5], in [6] and in [7] was inactive.
Take `CC(=O)O[C@H]1C[C@@H]2CC[C@@H]3[C@H](CC[C@@]4(C)[C@H]3C[C@H]([N+]3(C)CCCCC3)[C@@H]4OC(C)=O)[C@@]2(C)C[C@@H]1[N+]1(C)CCCCC1`: the Potency result in experiment [1], in [3], in experiment [4] and in [8] was “inactive” each time. Moreover, the call in experiment [9] and in [5] was inactive.
As to `CC(C)NC[C@@H](O)COc1cccc2ccccc12`, the Potency result in experiment [3] was “inactive”.
As to `C[N+]1(CCCCC[N+]2(C)CCCC2)CCCC1`, the Potency entry in experiment [1], in [2], in experiment [3], in [4] and in [8] was “inactive” each time. Besides, the outcome in [9], in experiment [5], in experiment [6] and in [7] was inactive.
In the case of `COc1cc(-c2ccc(=O)[nH]n2)ccc1OC(F)F`, the Potency result in experiment [10], in [2] and in experiment [3] was “inactive” each time. Moreover, the result in [6] and in experiment [7] was inactive.
With `C1CCc2nnnn2CC1`, the Potency entry in [10], in [2], in [3], in experiment [4] and in [8] was “inactive” throughout. Moreover, the compound was called inactive in experiment [9], in [5], in experiment [6] and in experiment [7].
On to `Oc1ccc(O)cc1`, for which the Potency is 10.7 µM (active) in [1], 10.4 µM (active) in experiment [10] and 8.28 µM (active) in experiment [2]. Also, the outcome in experiment [9], in [5], in [6] and in [7] was inactive. The Potency entry in experiment [3] and in experiment [8] was “inactive” throughout.
